Screen size: about 310,000 compounds; about 3,600 (1.2%) were called active.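 The calls were made as follows: active = ratio plate-corrected score three or more library SD toward inhibition, starting fluorescence score within five deviations; inactive = the rest.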 What follows is part of a selection rich in actives, with near analogues and random picks from the rest.

For this assay, the target named is Anoctamin-1 (Mus musculus) (UniProt Q8BHY3). Briefly: TMEM16A chloride channel inhibitors, primary screen, cell-based, HTS (AID 588511).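 As to normalized B-score (activity score, 25-100; higher = stronger inhibition): score derived from kinetic fluorescence span divided by baseline fluorescence per well.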 The following applies: HEK293 TMEM16A/YFP iodide influx fluorescence, ionomycin; at 10 µM.
Chain of Anoctamin-1 (Mus musculus) (Q8BHY3 whole entry, looked up): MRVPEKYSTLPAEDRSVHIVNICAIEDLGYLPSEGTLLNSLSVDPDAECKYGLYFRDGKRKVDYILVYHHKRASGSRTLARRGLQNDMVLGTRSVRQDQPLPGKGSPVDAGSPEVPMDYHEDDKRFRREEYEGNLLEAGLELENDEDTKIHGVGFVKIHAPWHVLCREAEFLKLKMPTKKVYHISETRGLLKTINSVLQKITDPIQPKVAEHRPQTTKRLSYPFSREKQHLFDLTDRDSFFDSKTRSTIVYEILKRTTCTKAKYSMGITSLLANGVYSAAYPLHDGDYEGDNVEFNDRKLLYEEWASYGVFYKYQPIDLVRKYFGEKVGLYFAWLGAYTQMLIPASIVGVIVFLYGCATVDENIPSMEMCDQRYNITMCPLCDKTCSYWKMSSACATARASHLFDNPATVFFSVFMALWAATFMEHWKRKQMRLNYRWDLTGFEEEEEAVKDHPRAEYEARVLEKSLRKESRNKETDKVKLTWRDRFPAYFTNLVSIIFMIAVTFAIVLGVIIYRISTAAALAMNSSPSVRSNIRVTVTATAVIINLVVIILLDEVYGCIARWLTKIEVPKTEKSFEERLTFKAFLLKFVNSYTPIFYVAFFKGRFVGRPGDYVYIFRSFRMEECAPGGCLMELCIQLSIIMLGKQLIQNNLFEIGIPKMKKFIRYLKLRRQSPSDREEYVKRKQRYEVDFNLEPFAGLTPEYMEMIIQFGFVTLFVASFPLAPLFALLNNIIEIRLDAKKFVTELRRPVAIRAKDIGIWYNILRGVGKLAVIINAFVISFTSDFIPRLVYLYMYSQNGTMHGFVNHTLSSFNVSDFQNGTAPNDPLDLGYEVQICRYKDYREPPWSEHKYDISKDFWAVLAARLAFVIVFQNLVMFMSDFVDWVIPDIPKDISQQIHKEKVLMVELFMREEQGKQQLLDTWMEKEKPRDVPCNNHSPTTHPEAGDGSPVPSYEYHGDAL
As to `CCCc1ccc(-c2csc(NC(=O)Cc3cccs3)n2)cc1`, the normalized B-score (activity score, 25-100; higher = stronger inhibition) result is “inactive”.

On to `CCOc1ccc(NC(=O)c2ccccc2NS(C)(=O)=O)cc1`, for which the normalized B-score (activity score, 25-100; higher = stronger inhibition) entry was “inactive”.

In the case of `O=C(NC(=S)Nc1ccc(S(=O)(=O)N2CCOCC2)cc1)c1ccccc1[N+](=O)[O-]`, the normalized B-score (activity score, 25-100; higher = stronger inhibition) result was “inactive”. Consider `CN(CC(=O)Nc1cccc(F)c1)CC(=O)Nc1cccc([N+](=O)[O-])c1`, for which the normalized B-score (activity score, 25-100; higher = stronger inhibition) result is “inactive”.

As for `NS(=O)(=O)c1ccc(N=Cc2ccc(Br)s2)cc1`, the normalized B-score (activity score, 25-100; higher = stronger inhibition) result is “inactive”. With `Cc1cc(N=Nc2ccc3ccccc3c2)ccc1O` the entry was “inactive”; with `CN(CC(=O)NCCc1ccccc1)S(=O)(=O)c1cnc[nH]1`, “inactive”. The result for `CN(C)CCCN1C(=O)CSC1c1ccc([N+](=O)[O-])cc1` (stereo not given) reads “inactive”; that for `O=C(Nc1ccc(NC(=O)c2ccccc2F)cc1)c1ccccc1F`, “inactive”; that for `CCNC(=O)CC1C(=O)N(c2ccc(F)cc2)C(=O)N1CCc1sccc1C` (stereo not given), “inactive”.

On to `Nc1nc(SCC(=O)Nc2cc(C(F)(F)F)ccc2Cl)[nH]c(=O)c1NC(=O)c1ccco1`, for which the normalized B-score (activity score, 25-100; higher = stronger inhibition) result was “inactive”.

For the molecule `CC1(C)CCc2nc(SCc3ccccc3)c(C#N)cc2C1`, the normalized B-score (activity score, 25-100; higher = stronger inhibition) result was “inactive”.

Consider `COc1ccc(CC(=O)Nc2nc(-c3ccc(F)c(F)c3)cs2)cc1OC`, for which the normalized B-score (activity score, 25-100; higher = stronger inhibition) was 25 (active). The result for `Cc1cc(F)ccc1N1CCC(N2CCN(C)C(CCO)C2)CC1` (stereo not given) reads “inactive”; that for `OCC[C@H]1C[C@@H](O)[C@H](O)[C@]2(OCCCc3ccccc32)O1`, “inactive”; that for `CC(C)CCNC(=O)CC1C(=O)N(Cc2ccccc2)C(C)c2nc3ccccc3n21` (stereo not given), “inactive”. For the molecule `Cc1ccc(-c2nnc(CN3CCN(C)CC3)o2)cc1`, the normalized B-score (activity score, 25-100; higher = stronger inhibition) entry is “inactive”. The result for `Cc1noc(C)c1COC(=O)c1cc2ccccc2cc1O` reads 25 (active); that for `CC1CCN(Cc2nc3c(c(=O)n(C)c(=O)n3C)n2CCc2ccccc2)CC1`, “inactive”. Regarding `CCOC(=O)C1=C(CN2CCc3ccccc32)NC(=O)NC1c1ccc(Cl)cc1` (stereo not given), the normalized B-score (activity score, 25-100; higher = stronger inhibition) entry was “inactive”.

For `CCN(CC)S(=O)(=O)c1ccc(NC(=O)c2cnc(C)cn2)cc1`, the normalized B-score (activity score, 25-100; higher = stronger inhibition) entry is “inactive”. As for `COc1cc(C(=O)N(C)Cc2cccc(OC)c2OC)ccc1OCC(=O)Nc1cccc(C(F)(F)F)c1`, the normalized B-score (activity score, 25-100; higher = stronger inhibition) is 100 (active). On to `CN1OC(COC(=O)c2ccc(Cl)cc2)CC1c1ccccc1` (stereo not given), for which the normalized B-score (activity score, 25-100; higher = stronger inhibition) is 100 (active). The result for `CCCCCCCCCCOC(=O)Cn1c(COc2cccc(OC)c2)[n+](C)c2ccccc21` reads “inactive”; that for `O=C(Nc1ccccc1C(=O)NCC1CCCO1)c1ccccc1F` (stereo not given), “inactive”. In the case of `O=C(CC1SCCNC1=O)Nc1ccc(Cl)c(Cl)c1` (stereo not given), the normalized B-score (activity score, 25-100; higher = stronger inhibition) entry is “inactive”. The result for `Cc1ccc(CN(N=Nc2nonc2N)c2nonc2N)c(C)c1` reads 25 (active); that for `C=CCn1c(SCC(=O)Nc2nc3ccccc3s2)nnc1-c1ccccc1O`, 100 (active); that for `COc1ccccc1S(=O)(=O)c1c(C)cc(C)[nH]c1=O`, “inactive”.

In the case of `CCC(=O)N1CCCc2ccccc21`, the normalized B-score (activity score, 25-100; higher = stronger inhibition) result was “inactive”. Consider `FC(F)(F)c1cccc(NC(=S)Nc2cccc(Cl)c2)c1`, for which the normalized B-score (activity score, 25-100; higher = stronger inhibition) was 100 (active). On to `C=C(C)c1cccc(C(C)(C)NC(=O)N2CCN(c3ncccn3)CC2)c1`, for which the normalized B-score (activity score, 25-100; higher = stronger inhibition) entry was “inactive”. Consider `OC(c1ccccc1)C(CN1CCOCC1)c1ccccc1` (stereo not given), for which the normalized B-score (activity score, 25-100; higher = stronger inhibition) entry is “inactive”. As to `CCn1c(SCc2cccc(C(=O)O)c2)nnc1-c1ccc(Cl)cc1`, the normalized B-score (activity score, 25-100; higher = stronger inhibition) entry is “inactive”. The result for `O=C(CC(Cc1ccccc1)C(=O)O)NCCc1ccc2c(c1)OCO2` (stereo not given) reads “inactive”. With `COC(=O)C1=C(C)NC2=C(C(=O)c3ccccc32)C1c1ccc(-c2ccc(C(=O)O)cc2)o1` (stereo not given) the figure was 25 (active); with `Cc1c(CN2CC[C@@H](N3CCN(c4ccccn4)CC3)[C@H](O)C2)[nH]c2ccc(F)cc12`, “inactive”; with `CC(=O)c1cccc(OCc2cc(C(=O)NC(C)Cc3cccnc3)no2)c1` (stereo not given), “inactive”. Turning to `Cc1cc(C)c(S(=O)(=O)c2cc(F)ccc2C)c(=O)[nH]1`, the normalized B-score (activity score, 25-100; higher = stronger inhibition) result was “inactive”.

Turning to `C=CCC(CC=C)(C(N)=O)c1ccccc1`, the normalized B-score (activity score, 25-100; higher = stronger inhibition) entry is “inactive”. As to `Cc1nn(C)c(Oc2ccccc2)c1CCNS(=O)(=O)c1ccc(F)cc1`, the normalized B-score (activity score, 25-100; higher = stronger inhibition) entry was “inactive”.

Take `CN1CCC(=O)N([C@H](CO)Cc2ccccc2)CC1`: the normalized B-score (activity score, 25-100; higher = stronger inhibition) result was “inactive”. With `COC(=O)c1cc(NC(=O)c2cc(C(C)(C)C)nn2Cc2cccc(C)c2)ccc1N1CCOCC1`, the normalized B-score (activity score, 25-100; higher = stronger inhibition) result was “inactive”. As to `COc1ccc(/C=C2\SC(=O)N(CCC(=O)NCCCn3ccnc3)C2=O)cc1`, the normalized B-score (activity score, 25-100; higher = stronger inhibition) entry was “inactive”. For the molecule `Cc1cccc(N)c1SC1CCCCC1O` (stereo not given), the normalized B-score (activity score, 25-100; higher = stronger inhibition) entry is “inactive”.

Take `CN(c1ccccc1)S(=O)(=O)c1ccc(Cl)c(C(=O)OCC(N)=O)c1`: the normalized B-score (activity score, 25-100; higher = stronger inhibition) result is “inactive”. The result for `COc1cccc(C(=O)NCCS(=O)(=O)NCC2CCCO2)c1` (stereo not given) reads “inactive”. For the molecule `COc1ccc2[nH]cc(/C=C(/C#N)S(=O)(=O)c3ccccc3)c2c1`, the normalized B-score (activity score, 25-100; higher = stronger inhibition) is 100 (active). With `CCOc1ccc2nc(NC(=O)c3cc([N+](=O)[O-])ccc3N3CCOCC3)sc2c1` the entry was “inactive”. In the case of `CCOC(=O)c1oc2ccccc2c1NC(=O)c1cccs1`, the normalized B-score (activity score, 25-100; higher = stronger inhibition) was 25 (active).

The values above are taken from PubChem BioAssay AID588511 (Johns Hopkins Ion Channel Center, 2011).
